From PubChem BioAssay (NCATS)
Results filed as inconclusive are left out. A call without a number means that no potency is given here. Activity calls are given as the source filed them. The call rests on the fitted dose curve; in most records, active means well fitted curve in the direction sought with a large enough effect; inconclusive means small, poorly fitted or top-dose-only effect, or another doubt; inactive means no such curve, though single readings can be large; an effect the other way counts as inactive or inconclusive.

experiment: Cell Viability - LYMP2-005 (AID 967); conditions: LYMP2-005 lymphoblastoid cell viability; series mostly up to 92.2 µM; further: potency means the concentration at half of the fitted maximal effect
In short: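 qHTS viability screen in LYMP2-005 cells: 24 h at 37 C with compound, ATP luminescence via CellTiter-Glo, AC50 from Hill curves.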

Row | SMILES | Potency
1 | NC(=Nc1ccccc1)Nc1ccccc1 | inactive
2 | CN=C(NC#N)NCCSCc1nc[nH]c1C | inactive
3 | COc1ccc(CN(CCN(C)C)c2ccccn2)cc1 | inactive
4 | CCCCOCCOCCOCc1cc2c(cc1CCC)OCO2 | inactive
5 | Nc1nc(N)c2nc(-c3ccccc3)c(N)nc2n1 | inactive
6 | NC(=O)N1c2ccccc2C=Cc2ccccc21 | inactive
7 | O=c1[nH]c(=O)n([C@H]2C[C@H](O)[C@@H](CO)O2)cc1Br | inactive
8 | Nc1ncn([C@@H]2O[C@H](CO)[C@@H](O)[C@H]2O)c(=O)n1 | 12.6 µM (active)
9 | CCCCNC(=O)NS(=O)(=O)c1ccc(C)cc1 | inactive
10 | COc1cc(Cc2cnc(N)nc2N)cc(OC)c1OC | inactive

experiment: Cell Viability - LYMP2-009 (AID 968); conditions: LYMP2-009 lymphoblastoid cell viability; series mostly up to 92.2 µM; further: nearly all actives have a fitted effect of over 55% in size; further: potency means the concentration at half of the fitted maximal effect

Row | SMILES | Potency
11 | NC(=Nc1ccccc1)Nc1ccccc1 | inactive
12 | CN=C(NC#N)NCCSCc1nc[nH]c1C | inactive
13 | COc1ccc(CN(CCN(C)C)c2ccccn2)cc1 | inactive
14 | CCCCOCCOCCOCc1cc2c(cc1CCC)OCO2 | inactive
15 | Nc1nc(N)c2nc(-c3ccccc3)c(N)nc2n1 | inactive
16 | NC(=O)N1c2ccccc2C=Cc2ccccc21 | inactive
17 | O=c1[nH]c(=O)n([C@H]2C[C@H](O)[C@@H](CO)O2)cc1Br | inactive
18 | Nc1ncn([C@@H]2O[C@H](CO)[C@@H](O)[C@H]2O)c(=O)n1 | 15.8 µM (active)
19 | CCCCNC(=O)NS(=O)(=O)c1ccc(C)cc1 | inactive
20 | COc1cc(Cc2cnc(N)nc2N)cc(OC)c1OC | inactive

experiment: Cell Viability - LYMP2-011 (AID 969); conditions: LYMP2-011 lymphoblastoid cells viability; series mostly up to 92.2 µM; further: nearly all actives have a fitted effect of over 60% in size
In short: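 Cytotoxicity qHTS with ATP content as read-out: lymphoblastoid cells (2500/well) exposed to compound for 24 h at 37 C, then luciferase luminescence measured. Concentration-response data fitted with the standard Hill equation to give AC50.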

Row | SMILES | outcome
21 | NC(=Nc1ccccc1)Nc1ccccc1 | inactive
22 | CN=C(NC#N)NCCSCc1nc[nH]c1C | inactive
23 | COc1ccc(CN(CCN(C)C)c2ccccn2)cc1 | inactive
24 | CCCCOCCOCCOCc1cc2c(cc1CCC)OCO2 | inactive
25 | Nc1nc(N)c2nc(-c3ccccc3)c(N)nc2n1 | inactive
26 | NC(=O)N1c2ccccc2C=Cc2ccccc21 | inactive
27 | O=c1[nH]c(=O)n([C@H]2C[C@H](O)[C@@H](CO)O2)cc1Br | inactive
28 | CCCCNC(=O)NS(=O)(=O)c1ccc(C)cc1 | inactive
29 | COc1cc(Cc2cnc(N)nc2N)cc(OC)c1OC | inactive

experiment: Cell Viability - LYMP2-013 (AID 970); conditions: LYMP2-013 lymphoblastoid cells viability; series mostly up to 92.2 µM; further: nearly all actives have a fitted effect of over 55% in size
In short: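 qHTS cytotoxicity: ATP-dependent luminescence (CellTiter-Glo, 30 min room temperature) read after 24 h compound exposure at 37 C of 2500 LYMP2-013 lymphoblastoid cells per well. Concentration-response fitted with Hill equation to give AC50.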

Row | SMILES | outcome
30 | NC(=Nc1ccccc1)Nc1ccccc1 | inactive
31 | CN=C(NC#N)NCCSCc1nc[nH]c1C | inactive
32 | COc1ccc(CN(CCN(C)C)c2ccccn2)cc1 | inactive
33 | CCCCOCCOCCOCc1cc2c(cc1CCC)OCO2 | inactive
34 | Nc1nc(N)c2nc(-c3ccccc3)c(N)nc2n1 | inactive
35 | NC(=O)N1c2ccccc2C=Cc2ccccc21 | inactive
36 | O=c1[nH]c(=O)n([C@H]2C[C@H](O)[C@@H](CO)O2)cc1Br | inactive
37 | CCCCNC(=O)NS(=O)(=O)c1ccc(C)cc1 | inactive
38 | COc1cc(Cc2cnc(N)nc2N)cc(OC)c1OC | inactive
